In PubChem BioAssay (NCATS):
Results filed as inconclusive are left out. Activity calls are given as the source filed them. Unless noted, the call rests on the fitted dose curve; in most records, active means well fitted curve in the direction sought with a large enough effect; inconclusive means small, poorly fitted or top-dose-only effect, or another doubt; inactive means no such curve, though single readings can be large; an effect the other way counts as inactive or inconclusive.

Columns and labels:
[1] = biological target: Lysosomal acid glucosylceramidase (Homo sapiens) (UniProt P04062); assay: Glucocerebrosidase-p2 (AID 348; in the data active means potency below about 10 µM; further: potency means the concentration at half of the fitted maximal effect); conditions: purified GBA, blue fluorogenic substrate, 40 min
Chain of Lysosomal acid glucosylceramidase (Homo sapiens) (P04062 whole entry, looked up): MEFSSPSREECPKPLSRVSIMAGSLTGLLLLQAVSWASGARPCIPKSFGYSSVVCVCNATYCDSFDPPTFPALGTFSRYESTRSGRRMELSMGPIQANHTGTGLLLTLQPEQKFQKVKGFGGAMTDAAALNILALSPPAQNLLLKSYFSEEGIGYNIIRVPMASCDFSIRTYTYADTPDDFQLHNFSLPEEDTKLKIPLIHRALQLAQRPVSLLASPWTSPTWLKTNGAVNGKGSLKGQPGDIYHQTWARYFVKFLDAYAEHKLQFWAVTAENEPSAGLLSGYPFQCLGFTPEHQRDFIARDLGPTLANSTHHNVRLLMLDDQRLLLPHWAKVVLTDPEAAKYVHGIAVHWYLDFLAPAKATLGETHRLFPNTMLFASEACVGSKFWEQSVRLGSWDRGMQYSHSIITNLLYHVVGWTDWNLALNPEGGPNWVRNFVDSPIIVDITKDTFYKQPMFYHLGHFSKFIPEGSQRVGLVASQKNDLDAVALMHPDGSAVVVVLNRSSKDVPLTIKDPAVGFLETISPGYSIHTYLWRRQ
Method in brief: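 Normal human glucocerebrosidase (0.2 nM) with blue fluorogenic substrate (80 uM final) in citrate/phosphate pH 5.9 with 10mM sodium taurocholate, 0.01% tween-20; 40 min RT, NaOH/glycine stop; fluorescence Ex 365/Em 440; AC50 from a titration from 0.6 nM upwards.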

[2] = biological target: Cytochrome P450 1A2 (Homo sapiens) (UniProt P05177); assay: p450-cyp1a2 (AID 410; calls by dose curve; further: potency means the concentration at half of the fitted maximal effect;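 on activity change, negative = inhibition: -100% = full effect of reference inhibitor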); conditions: recombinant CYP1A2, luciferin-ME demethylation, luminescence; series mostly up to 57 µM
Chain of Cytochrome P450 1A2 (Homo sapiens) (P05177 whole entry, looked up): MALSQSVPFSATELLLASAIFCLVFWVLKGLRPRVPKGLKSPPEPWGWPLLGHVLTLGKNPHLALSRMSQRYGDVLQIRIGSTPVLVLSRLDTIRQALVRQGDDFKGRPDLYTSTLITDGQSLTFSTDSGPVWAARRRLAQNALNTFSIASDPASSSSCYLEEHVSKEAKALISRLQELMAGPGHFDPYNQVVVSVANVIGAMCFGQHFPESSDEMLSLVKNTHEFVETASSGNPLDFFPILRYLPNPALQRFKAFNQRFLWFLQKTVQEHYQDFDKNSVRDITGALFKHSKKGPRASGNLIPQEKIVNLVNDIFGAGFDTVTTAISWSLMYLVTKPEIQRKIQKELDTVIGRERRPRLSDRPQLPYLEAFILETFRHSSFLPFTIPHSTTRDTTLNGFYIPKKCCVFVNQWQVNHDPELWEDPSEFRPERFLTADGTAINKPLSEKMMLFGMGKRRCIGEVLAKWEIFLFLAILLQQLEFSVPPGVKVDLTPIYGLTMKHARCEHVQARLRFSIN
Method in brief: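 O-Demethylation of luciferin 6' methyl ether by human CYP1A2 is monitored as luciferase luminescence. Substrate sits at Km (100uM); enzyme is 20nM. Values are scaled to 57 uM furafylline as maximal inhibition.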

[3] = Stat Signaling Pathway (AID 446; active means well fitted curve in either direction with a large enough effect, not every such curve was filed as active;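 further: ME-180 cervical cancer cells given 40 pM IL-6 alongside compound; SIE-controlled beta-lactamase reporter measured as 460/530 nm FRET emission ratio; on the % scale 0 is the no-effect control and ±100 the full control effect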); conditions: ME-180 SIE beta-lactamase reporter, IL-6 stimulated, 5 h; at 7.69 µM (top of the series) unless noted
Method in brief: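 FRET read-out (405 nm excitation, 460/530 nm emission) of a beta-lactamase reporter under a STAT-inducible element in ME-180 cervical carcinoma cells. Cells with compound receive 40 pM IL-6 for 5 h. Values are normalised to AC90 stimulation and AC90 JAK-inhibitor controls.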

[4] = biological target: Glucocorticoid receptor (Homo sapiens) (UniProt P04150); assay: GR-EFC Redistribution (AID 451; calls by dose curve; further: potency means the concentration at half of the fitted maximal effect); conditions: CHO-K1 GR-EFC translocation, beta-gal luminescence, 2 h
Chain of Glucocorticoid receptor (Homo sapiens) (P04150 whole entry, looked up, the tested form may be a part): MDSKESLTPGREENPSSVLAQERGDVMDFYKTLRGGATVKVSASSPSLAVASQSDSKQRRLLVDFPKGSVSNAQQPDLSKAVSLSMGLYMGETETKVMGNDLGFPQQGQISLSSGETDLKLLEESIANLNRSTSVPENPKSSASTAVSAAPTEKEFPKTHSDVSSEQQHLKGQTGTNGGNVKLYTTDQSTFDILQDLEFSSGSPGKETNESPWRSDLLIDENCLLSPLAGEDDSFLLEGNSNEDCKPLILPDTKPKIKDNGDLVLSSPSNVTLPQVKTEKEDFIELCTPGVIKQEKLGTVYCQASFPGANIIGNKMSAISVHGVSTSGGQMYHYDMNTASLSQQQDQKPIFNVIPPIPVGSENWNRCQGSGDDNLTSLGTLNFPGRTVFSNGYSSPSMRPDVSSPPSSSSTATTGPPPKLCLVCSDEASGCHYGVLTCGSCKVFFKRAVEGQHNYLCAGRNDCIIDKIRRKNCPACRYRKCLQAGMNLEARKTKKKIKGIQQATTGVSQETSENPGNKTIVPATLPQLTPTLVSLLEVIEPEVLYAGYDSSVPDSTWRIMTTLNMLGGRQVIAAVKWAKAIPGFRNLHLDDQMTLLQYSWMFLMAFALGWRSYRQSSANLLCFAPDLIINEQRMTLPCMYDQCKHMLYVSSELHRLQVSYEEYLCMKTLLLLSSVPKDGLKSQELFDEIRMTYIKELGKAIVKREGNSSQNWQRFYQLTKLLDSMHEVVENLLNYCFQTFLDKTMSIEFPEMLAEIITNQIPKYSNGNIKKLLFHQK
Method in brief: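 CHO-K1 cells stably expressing nuclear-localized β-gal enzyme acceptor and GR fused C-terminally to the enzyme donor fragment; ligand-driven nuclear translocation restores β-gal by complementation. Compounds titrated up to 46 uM final, 2 h at 37 °C; luminescence read.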

[5] = biological target: Mitogen-activated protein kinase 10 (Mus musculus) (UniProt Q61831); assay: JNK3 AlphaScreen Assay (AID 530; active means well fitted curve in either direction with a large enough effect, not every such curve was filed as active;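 further: kinase came from lysate of stimulated human HepG2 cells; signal reports phosphorylation of biotinylated GST-cJun 1-79 at Ser73 with 10 µM ATP; on the % scale 0 is the no-effect control and ±100 the full control effect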); conditions: JNK3 lysate, c-Jun phosphorylation; series mostly up to 57.1 µM
Method in brief: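 Phosphorylation of biotinylated GST-cJun(1-79) at Ser73 is measured by AlphaScreen proximity luminescence. Enzyme is JNK3 in HepG2 lysates activated with interleukin-1beta and tumor necrosis factor alpha; ATP is 10 uM final.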

[6] = biological target: Cytochrome P450 3A4 (Homo sapiens) (UniProt P08684); assay: qHTS Assay for Activators of Cytochrome P450 3A4 (AID 885); conditions: recombinant CYP3A4, Luciferin-PPXE luminescence, 60 min; series mostly up to 57.1 µM; further: nearly all actives have a fitted effect of over 65% in size
Chain of Cytochrome P450 3A4 (Homo sapiens) (P08684 whole entry, looked up): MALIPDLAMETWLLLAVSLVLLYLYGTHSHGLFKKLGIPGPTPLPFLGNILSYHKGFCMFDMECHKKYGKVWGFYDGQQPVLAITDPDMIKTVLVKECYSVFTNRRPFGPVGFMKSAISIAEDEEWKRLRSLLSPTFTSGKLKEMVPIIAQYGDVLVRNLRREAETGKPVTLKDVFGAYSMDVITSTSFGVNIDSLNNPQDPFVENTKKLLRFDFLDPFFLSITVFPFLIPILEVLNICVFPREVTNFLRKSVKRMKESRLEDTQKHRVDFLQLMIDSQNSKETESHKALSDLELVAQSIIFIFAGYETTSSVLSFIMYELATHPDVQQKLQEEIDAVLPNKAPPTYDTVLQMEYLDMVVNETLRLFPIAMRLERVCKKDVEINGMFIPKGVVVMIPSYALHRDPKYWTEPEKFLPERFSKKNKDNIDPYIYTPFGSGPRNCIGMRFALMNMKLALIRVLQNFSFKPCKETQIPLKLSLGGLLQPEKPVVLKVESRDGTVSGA
Method in brief: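 Luminescent readout of luciferin formed from 25 uM Luciferin-PPXE (KM level) by 20 nM CYP3A4 in 200 mM KPO4, with 60 min NADPH-driven reaction at room temperature after 10 min compound exposure. Ketoconazole (57 uM) defined 100% inhibition.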

[7] = Primary qHTS for small molecule stabilizers of the endoplasmic reticulum resident proteome: Secreted ER Calcium Modulated Protein (SERCaMP) assay (AID 1508630); conditions: SH-SY5Y GLuc-SERCaMP (Gaussia luciferase released on ER calcium loss) secretion, thapsigargin, luminescence; series mostly up to 38.4 µM; further: on the % scale 0 is the no-effect control and ±100 the full control effect
Method in brief: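 The SH-SY5Y reporter protocol was run at 3 concentrations up to 38.3 uM (primary) or 11 concentrations (follow-up): 16 h compound, 100 nM thapsigargin for 4 h, then extracellular luciferase luminescence.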

[8] = AP1 Signaling Pathway (AID 357; active means well fitted curve in either direction with a large enough effect, not every such curve was filed as active; further: on the % scale 0 is the no-effect control and ±100 the full control effect); conditions: ME-180 AP-1-bla reporter, EGF-induced, beta-lactamase ratio, 5 h; at 7.69 µM (top of the series) unless noted
Method in brief: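 ME-180 cells with beta-lactamase reporter under AP-1 response element, stimulated with EC50 EGF; compounds tested in titration series, 5 h at 37 °C. CCF4 substrate added 2.5 h at room temperature; 460/530 nm emission ratio gave %activity and AC50.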

[9] = biological target: Glucocorticoid receptor (Homo sapiens) (UniProt P04150); assay: GR-GFP Redistribution (AID 450;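 active means compounds whose dose series gives a full or clear partial fitted curve of increased nuclear translocation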; further: potency means the concentration at half of the fitted maximal effect); conditions: U2OS GR-GFP nuclear translocation, laser cytometry, 2 h
[10] = qHTS Assay for Identification of Small Molecule Agonists for Hypoxia Response Element Signaling Pathway (AID 914; active means well fitted activation curve with a large enough effect in the signal ratio, with a control signal flat, not every such curve was filed as active; the % refers to the signal ratio; further: potency means the concentration at half of the fitted maximal effect); conditions: ME-180 (cervical carcinoma) HRE-bla reporter, beta-lactamase ratio, CoCl2, 17 h; activation: active compounds read high
Method in brief: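 In Opti-MEM containing 0.5% dialyzed FBS and 10 mM HEPES, ME-180 HRE-bla cells received a compound titration and EC50 CoCl2. They were incubated 17 hours, then CCF4-loaded 2.5 hours at room temperature before ratio reading.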

[11] = NFAT Signaling Pathway (AID 444; active means well fitted curve in either direction with a large enough effect, not every such curve was filed as active); conditions: Jurkat NFAT-bla M1, carbachol, beta-lactamase ratio, 5 h; at 7.69 µM (top of the series) unless noted
Method in brief: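 Jurkat cells carrying an NFAT-driven β-lactamase reporter and co-transfected muscarinic M1 receptor were treated with compound plus carbachol (1 uM final, an EC50 level) for 5 h at 37 °C. CCF4 loading followed for 1 h at RT; 460/530 nm ratio gave %activity.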

[12] = biological target: 3',5'-cyclic-AMP phosphodiesterase 4B (Homo sapiens) (UniProt Q07343); assay: qHTS Assay for Inhibitors of PDE-IV (AID 607; active means well fitted activation curve with a large enough effect in the main read-out, with a control signal flat, not every such curve was filed as active; further: % of control where 0% means no effect); conditions: HEK293 ACTOne CNG channel cells, membrane potential fluorescence; series mostly up to 22.9 µM
Chain of 3',5'-cyclic-AMP phosphodiesterase 4B (Homo sapiens) (Q07343 whole entry, looked up): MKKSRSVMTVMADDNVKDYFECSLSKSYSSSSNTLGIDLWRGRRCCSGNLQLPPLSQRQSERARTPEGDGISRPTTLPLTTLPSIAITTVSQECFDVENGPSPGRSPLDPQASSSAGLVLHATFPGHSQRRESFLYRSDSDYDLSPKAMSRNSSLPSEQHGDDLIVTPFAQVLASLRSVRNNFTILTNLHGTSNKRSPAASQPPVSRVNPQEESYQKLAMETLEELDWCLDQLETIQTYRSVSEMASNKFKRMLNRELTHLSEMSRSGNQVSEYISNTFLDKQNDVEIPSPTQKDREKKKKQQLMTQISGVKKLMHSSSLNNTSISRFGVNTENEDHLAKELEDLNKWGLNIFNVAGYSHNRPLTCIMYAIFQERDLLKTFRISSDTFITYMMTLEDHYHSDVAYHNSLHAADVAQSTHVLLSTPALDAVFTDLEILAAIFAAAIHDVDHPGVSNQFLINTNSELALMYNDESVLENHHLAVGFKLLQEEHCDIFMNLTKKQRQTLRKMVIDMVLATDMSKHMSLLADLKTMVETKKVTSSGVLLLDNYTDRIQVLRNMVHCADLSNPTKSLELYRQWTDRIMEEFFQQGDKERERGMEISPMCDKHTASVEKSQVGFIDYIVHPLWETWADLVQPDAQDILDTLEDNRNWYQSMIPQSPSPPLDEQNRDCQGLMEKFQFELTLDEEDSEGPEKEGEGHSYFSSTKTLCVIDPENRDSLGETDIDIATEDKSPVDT
Method in brief: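 Cell-based read-out of cAMP via a modified cyclic nucleotide-gated channel and membrane potential dye (535/590 nm) in HEK293 cells expressing PDE4 endogenously. Compounds tested up to 22.9 uM final; 100 uM RO 20-1724 reference.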

[13] = biological target: Cytochrome P450 2C9 (Homo sapiens) (UniProt P11712); assay: qHTS Assay for Inhibitors and Substrates of Cytochrome P450 2C9 (AID 883); conditions: recombinant CYP2C9, luciferin-H luminescence, 60 min; series mostly up to 57.1 µM; further: nearly all actives have a fitted effect of over 60% in size; further: potency means the concentration at half of the fitted maximal effect
Chain of Cytochrome P450 2C9 (Homo sapiens) (P11712 whole entry, looked up): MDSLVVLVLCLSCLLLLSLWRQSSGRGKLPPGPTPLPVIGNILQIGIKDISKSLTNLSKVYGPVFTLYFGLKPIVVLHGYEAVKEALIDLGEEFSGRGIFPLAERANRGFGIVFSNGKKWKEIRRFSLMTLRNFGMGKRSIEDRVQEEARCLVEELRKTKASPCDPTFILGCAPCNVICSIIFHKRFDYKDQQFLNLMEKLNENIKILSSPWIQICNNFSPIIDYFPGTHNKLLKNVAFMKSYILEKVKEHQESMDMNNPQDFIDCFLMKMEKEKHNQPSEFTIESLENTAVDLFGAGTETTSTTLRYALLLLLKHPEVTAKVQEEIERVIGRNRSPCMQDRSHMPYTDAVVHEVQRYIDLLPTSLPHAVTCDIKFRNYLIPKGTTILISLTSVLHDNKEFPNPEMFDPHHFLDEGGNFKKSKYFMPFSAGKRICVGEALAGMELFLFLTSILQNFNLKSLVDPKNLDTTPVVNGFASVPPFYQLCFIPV
Method in brief: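 A luminogenic readout tracked human CYP2C9 (10nM) converting deoxyluciferin (100uM, at KM) in 25mM KPO4 during 60 min at 37C with regenerated NADPH. Values normalized to 57uM sulphaphenazole as complete inhibition.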

[14] = biological target: Cytochrome P450 3A4 (Homo sapiens) (UniProt P08684); assay: qHTS Assay for Inhibitors and Substrates of Cytochrome P450 3A4 (AID 884); conditions: recombinant CYP3A4, Luciferin-PPXE luminescence; series mostly up to 57.1 µM; further: nearly all actives have a fitted effect of over 50% in size; further: potency means the concentration at half of the fitted maximal effect
Method in brief: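 Luminescent readout of luciferin produced by CYP3A4 (20 nM) dealkylation of Luciferin-PPXE, 25 uM (its KM). NADPH-driven reaction ran 60 min at RT after 10 min compound preincubation; data scaled to 57 uM ketoconazole as 100% inhibition.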

[15] = biological target: Cytochrome P450 2C19 (Homo sapiens) (UniProt P33261); assay: qHTS Assay for Inhibitors and Substrates of Cytochrome P450 2C19 (AID 899); conditions: recombinant CYP2C19, luciferin-H EGE luminescence; series mostly up to 57.1 µM; further: potency means the concentration at half of the fitted maximal effect; nearly all actives have a fitted effect of over 60% in size
Chain of Cytochrome P450 2C19 (Homo sapiens) (P33261 whole entry, looked up): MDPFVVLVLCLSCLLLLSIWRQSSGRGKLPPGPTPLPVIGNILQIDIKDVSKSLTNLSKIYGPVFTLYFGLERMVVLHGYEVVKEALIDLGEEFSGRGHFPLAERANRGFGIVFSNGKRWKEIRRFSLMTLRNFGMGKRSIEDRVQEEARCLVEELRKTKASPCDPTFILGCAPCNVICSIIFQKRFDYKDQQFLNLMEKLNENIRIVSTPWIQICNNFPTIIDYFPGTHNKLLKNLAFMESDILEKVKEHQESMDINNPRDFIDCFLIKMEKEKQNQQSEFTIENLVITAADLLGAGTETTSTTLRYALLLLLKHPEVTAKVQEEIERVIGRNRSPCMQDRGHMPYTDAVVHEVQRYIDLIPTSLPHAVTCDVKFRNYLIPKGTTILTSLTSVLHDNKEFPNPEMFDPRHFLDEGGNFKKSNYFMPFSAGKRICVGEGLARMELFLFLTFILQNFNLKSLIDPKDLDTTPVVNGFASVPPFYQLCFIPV
Method in brief: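 NADPH-dependent conversion of Luciferin-H EGE (10uM, at KM) by 5nM enzyme in 50mM KPO4, 60 min at 37C following 10 min compound preincubation. Stopped with luciferin detection buffer; luminescence read after 20 min.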

[16] = Confirmation and Secondary Assay for Modulators of Hemoglobin Beta Chain Splicing at IVS2 654 locus (AID 910); conditions: HeLa EGFP-654 splicing reporter, GFP fluorescence, 48 h; series mostly up to 38.3 µM;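 further: per-well total GFP intensity by laser scanning cytometry after 2-day treatment; % of control where 0% means no effect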
Method in brief: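 HeLa cells stably carrying EGFP interrupted by mutant beta-globin IVS2-654 intron (CMV-driven) were treated with compound for 2 days at 37C; corrected splicing was scored as total peak GFP intensity per well (488 nm excitation, 500-520 nm emission).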

[17] = Confirmation and Secondary Assay for Modulators of Hemoglobin Beta Chain Splicing at IVS2 705 locus (AID 930); conditions: HeLa EGFP-705 splicing reporter, GFP fluorescence, 48 h; series mostly up to 38.3 µM;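 further: HeLa cells stably expressing the EGFP-705 splicing reporter; GFP fluorescence per well restored by corrected splicing of the IVS2-705 intron in EGFP; % of control where 0% means no effect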
Method in brief: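 Per-well GFP, captured at 1 x 8 µm resolution with 488 nm excitation, served as the read-out for HeLa EGFP-705 cells incubated 2 days with test compound versus DMSO.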

[18] = biological target: Ubiquitin carboxyl-terminal hydrolase 1 (Homo sapiens) (UniProt O94782); assay: Inhibitors of USP1/UAF1: Pilot qHTS (AID 504865); conditions: purified USP1/UAF1, Ub-rhodamine cleavage fluorescence; series mostly up to 54.9 µM;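 further: rhodamine fluorescence freed from ubiquitin-rhodamine substrate followed over time; top concentration of the series differs between compounds; on the % scale 0 is the no-effect control and ±100 the full control effect; nearly all actives have a fitted effect of over 35% in size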
Chain of Ubiquitin carboxyl-terminal hydrolase 1 (Homo sapiens) (O94782 whole entry, looked up): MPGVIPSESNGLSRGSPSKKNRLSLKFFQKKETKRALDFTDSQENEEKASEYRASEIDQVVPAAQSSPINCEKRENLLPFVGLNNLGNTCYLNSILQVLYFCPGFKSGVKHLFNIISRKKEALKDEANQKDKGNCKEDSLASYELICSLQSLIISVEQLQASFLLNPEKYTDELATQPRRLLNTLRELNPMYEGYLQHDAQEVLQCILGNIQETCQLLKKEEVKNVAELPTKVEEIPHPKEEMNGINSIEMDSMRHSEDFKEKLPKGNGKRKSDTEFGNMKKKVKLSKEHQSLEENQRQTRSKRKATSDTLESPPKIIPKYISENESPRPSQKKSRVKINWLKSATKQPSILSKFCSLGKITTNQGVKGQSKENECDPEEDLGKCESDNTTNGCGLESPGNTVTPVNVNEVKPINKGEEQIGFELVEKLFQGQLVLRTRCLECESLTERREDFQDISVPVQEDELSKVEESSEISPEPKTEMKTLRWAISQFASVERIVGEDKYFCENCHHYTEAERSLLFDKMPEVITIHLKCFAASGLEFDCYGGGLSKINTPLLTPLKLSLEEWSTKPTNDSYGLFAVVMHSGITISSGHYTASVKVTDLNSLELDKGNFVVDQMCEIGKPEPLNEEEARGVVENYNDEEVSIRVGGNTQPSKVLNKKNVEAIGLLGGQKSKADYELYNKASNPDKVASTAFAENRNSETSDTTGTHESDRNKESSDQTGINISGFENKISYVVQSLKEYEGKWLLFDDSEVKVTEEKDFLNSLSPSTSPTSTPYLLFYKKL
Method in brief: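 1nM USP1/UAF1 + cpd, 15 min RT; start w/ Ub-Rho 150nM final; kinetic FL 480/540 nm, 6 reads q60 s. Buffer 50mM HEPES pH 7.8, 0.5mM EDTA, 1mM TCEP, 0.01% Tween-20, 0.1 mg/ml BSA.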

O=C(c1cccc(F)c1)N1CCC2(CCCN(Cc3cc(C(F)(F)F)cc(C(F)(F)F)c3)C2)CC1
inactive: Potency [1] > 11.4 µM | Potency [2] | activity, negative = inhibition [3] 3.76% | Potency [4] > 46 µM | Potency [5] | Potency [6] | outcome [7]

O=c1c(-c2cccs2)nc2cnc(Oc3ccccc3)nc2n1-c1ccccc1
active: Potency [10] 2.51 µM
inactive: Potency [1] > 11.4 µM | activity change, negative = inhibition [8] 3.02% | Potency [9] > 9.22 µM | Potency [4] > 46 µM | Potency [5] | outcome [7]

O=S(=O)(c1ccccc1)N1CCC2(CCN(c3ncccn3)CC2)CC1
inactive: Potency [1] > 11.4 µM | Potency [2] | activity change, negative = inhibition [11] -15.7% | activity, negative = inhibition [3] -15.6% | Potency [4] > 46 µM | Potency [5] | Potency [12] | Potency [6] | outcome [7]

CCNc1ncc2nc(-c3ccccc3)c(=O)n(-c3ccc(OC)cc3)c2n1
inactive: Potency [1] > 11.4 µM | activity change, negative = inhibition [8] 27.6% | Potency [9] > 9.22 µM | Potency [4] > 46 µM | Potency [5] | outcome [7]
active: Potency [10] 3.16 µM

COc1cccc(Cn2c(=O)cnc3cnc(Oc4cccc(Cl)c4)nc32)c1
active: Potency [2] 12.6 µM | Potency [13] 3.98 µM | Potency [14] 5.01 µM
inactive: Potency [1] > 11.4 µM | activity change, negative = inhibition [11] -4.32% | activity, negative = inhibition [3] -20.6% | Potency [9] > 9.22 µM | Potency [4] > 46 µM | Potency [5] | Potency [6] | outcome [7]

O=C(Oc1ccccc1)N1CCC2(CCCN(c3ncccn3)C2)CC1
inactive: Potency [1] > 11.4 µM | activity change, negative = inhibition [11] -6.42% | activity, negative = inhibition [3] -23.6% | Potency [4] > 46 µM | Potency [12] | outcome [7]
active: Potency [2] 10 µM

Cn1c(=O)c(-c2ccccc2)nc2cnc(Oc3ccccc3)nc21
inactive: Potency [1] > 11.4 µM | activity change, negative = inhibition [11] 7.65% | activity, negative = inhibition [3] -0.677% | Potency [9] > 9.22 µM | Potency [4] > 46 µM | Potency [5] | Potency [12] | Potency [14] | outcome [7]
active: Potency [2] 2 µM

COc1cccc(Cn2c(=O)c(-c3cccs3)nc3cnc(N4CCN(C)CC4)nc32)c1
active: Potency [2] 5.01 µM | activity change, negative = inhibition [11] 160% [activator]
inactive: Potency [1] > 11.4 µM | Potency [9] > 9.22 µM | Potency [4] > 46 µM | Potency [12] | Potency [13] | Potency [6] | outcome [7]

CCNc1ncc2nc(-c3ccc(Cl)cc3)c(=O)n(-c3ccccc3)c2n1
active: Potency [2] 1 µM
inactive: Potency [1] > 11.4 µM | Potency [9] > 9.22 µM | Potency [4] > 46 µM | Potency [5] | outcome [7]

CCNc1ncc2ncc(=O)n(CCc3ccccc3)c2n1
inactive: Potency [1] > 11.4 µM | activity change, negative = inhibition [11] 9.34% | activity, negative = inhibition [3] -25.4% | Potency [9] > 9.22 µM | Potency [4] > 46 µM | Potency [5] | Potency [12] | Potency [6] | outcome [7]
active: Potency [2] 1 µM | Potency [15] 0.631 µM

COc1ccc(Oc2ncc3nc(-c4cccs4)c(=O)n(Cc4cccc(OC)c4)c3n2)cc1
inactive: Potency [1] > 11.4 µM | Potency [2] | activity change, negative = inhibition [11] -5.95% | Potency [9] > 9.22 µM | Potency [4] > 46 µM | Potency [6] | outcome [7]
active: Potency [14] 3.98 µM | Potency [10] 3.16 µM

COc1ccc(C(=O)N2CCC[C@@]3(CCN(C(=O)Nc4cccc(C#N)c4)C3)C2)cc1
inactive: Potency [1] > 11.4 µM | Potency [2] | activity change, negative = inhibition [11] 16.6% | activity, negative = inhibition [3] 1.52% | Potency [4] > 46 µM | Potency [5] | Potency [12] | outcome [7]
active: Potency [14] 7.94 µM

O=C(c1cccc(F)c1)N1CCC2(CCCN(Cc3nccs3)C2)CC1
inactive: Potency [1] > 11.4 µM | Potency [2] | activity, negative = inhibition [3] 5.18% | Potency [4] > 46 µM | Potency [5] | Potency [12] | outcome [7]

COc1ccc(CNc2nc(-c3ccccc3CN(C)C)nc3ccccc23)c(OC)c1
inactive: Potency [1] > 11.4 µM | activity change, negative = inhibition [11] -28% | activity, negative = inhibition [3] -17.2% | Potency [9] > 46 µM | Potency [4] > 46 µM | Potency [5] | activity change, negative = inhibition [13] 25.6% [at 2.29 µM] | Potency [6] | Potency [16] | outcome [17] | Potency [18] | outcome [7]
active: Potency [2] 10 µM | Potency [14] 7.94 µM

c1cncc(CNc2nc(-c3ccc4c(c3)OCO4)nc3ccccc23)c1
inactive: Potency [1] > 11.4 µM | activity, negative = inhibition [3] -7.26% | Potency [9] > 46 µM | Potency [4] > 46 µM | Potency [5] | Potency [6] | Potency [16] | outcome [17] | outcome [7]
active: Potency [2] 0.1 µM | Potency [14] 0.316 µM

O=C(Oc1ccccc1)N1CCC2(CCCN(c3cccc(-c4ccccc4)c3)C2)CC1
inactive: Potency [1] > 11.4 µM | Potency [2] | activity change, negative = inhibition [11] -27.7% | activity, negative = inhibition [3] 2.68% | Potency [4] > 46 µM | Potency [5] | Potency [12] | Potency [6] | outcome [7]
